Results as given in PubChem BioAssay (NCATS).
Records with an inconclusive call do not appear. Activity calls are given as the source filed them. The call rests on the fitted dose curve; in most records, active means well fitted cell-killing curve with a large enough effect; inconclusive means small, poorly fitted or top-dose-only effect, or effect the other way; inactive means no such curve, though single readings can be large or run the other way. Peptide text beside a SMILES is read from it.

Assay: Quantitative High-Throughput drug screen in 47 multiple myeloma cell lines against the NCATS MIPE library collection: XG6_PLB cell viability assay (AID 1919865); further: nearly all actives have a fitted effect of over 40% in size
Conditions: XG6 myeloma viability, CellTiter-Glo ATP luminescence, 48 h; series mostly up to 45.8 µM
Excerpt: PI: Beverly A. Mock Ph.D.
Laboratory of Cancer Biology and Genetics,
Center for Cancer Research, National Cancer Institute,
National Institute of Health, Bethesda, Maryland
Drug resistance and disease progression are common in multiple myeloma (MM) patients, underscoring the need for new therapeutic combinations. […] We hypothesized that effective combinations would reduce MYC expression and enhance p16 activity. […] These preclinical data identify potentially useful drug combinations for evaluation in drug-resistant MM and reveal potential mechanisms of combined drug sensitivity.
Described herein is the primary MIPE qHTS used to cherrypick compounds. Validated compounds were then further tested for potential synergistic activiy.
[1] Peat TJ, Gaikwad SM, Dubois W, Gyabaah-Kessie N, Zhang S, Gorjifard S, Phyo Z, Andres M, Hughitt VK, Simpson RM, Miller MA, Girvin AT, Taylor A, Williams D, D'Antonio N, Zhang Y, Rajagopalan A, Flietner E, Wilson K, Zhang X, Shinn P, Klumpp-Thomas C, McKnight C, Itkin Z, Chen L, Kazandijian D, Zhang J, Michalowski AM, Simmons JK, Keats J, Thomas CJ, Mock BA. Drug combinations identified by high-throughput screening promote cell cycle transition and upregulate Smad pathways in myeloma. Cancer Lett. 2023 Aug 1;568:216284. doi: 10.1016/j.canlet.2023.216284. Epub 2023 Jun 24. PMID: 37356470; PMCID: PMC10408729.
SEQUENCE No. (e.g., 1, 2, 3, etc.); […] (e.g., Cells, Incubation, Reagent, etc.); VALUE and DESCRIPTION.
1; Cells; 5 uL; white, solid bottom 1536-well Greiner assay plate.
2; Compounds; 23 nL; Kalypsis pin tool (Wako USA) equipped with a 1536-well pin head to transfer to the assay plates.
3; Incubation; 48 hours; 37C incubation.
4; Reagent;5uL; CellTiter Glo (Promega).
5; Detector; 425V; Luminescence; Viewlux PerkinElmer.
NOTES (numbers refer to Sequence numbers above)
1. The cell-based screening methods employed in this study were like those previously published. Briefly, the corresponding myeloma cell lines were screened in 1,536-well plates with 500 cells, 5-uL per well for inhibition of cell viability (assessed by measuring ATP levels with CellTiterGlo).
2. NCATS MIPE 4.0 library of approved and investigational drugs were added using the Kalypsis pin tool. Wells treated with DMSO only for 100% viability and media only for 0% viability were used as controls.
3. The assay plates were covered and incubated for 48 hours in a 37C, 5% CO2 incubator with controlled humidity.
4. After 48 hours, CellTilter-GloTM luminescent substrate mix (Promega) reagent was added to the assay plate and plates we incubated for 5 min at room temperature.
5. Signal was measured as median relative luminescence units on a ViewLux (PerkinElmer) multiplate reader.
[1] Heske CM, Davis MI, Baumgart JT, Wilson K, Gormally MV, Chen L, Zhang X, Ceribelli M, Duveau DY, Guha R, Ferrer M, Arnaldez FI, Ji J, Tran HL, Zhang Y, Mendoza A, Helman LJ, Thomas CJ. Matrix Screen Identifies Synergistic Combination of PARP Inhibitors and Nicotinamide Phosphoribosyltransferase (NAMPT) Inhibitors in Ewing Sarcoma. Clin Cancer Res. 2017 Dec 1;23(23):7301-7311. doi: 10.1158/1078-0432.CCR-17-1121. Epub 2017 Sep 12. PMID: 28899971; PMCID: PMC6636827.
Potency means the concentration at half of the fitted maximal effect.

For `Cc1cccc(-c2[nH]ncc2-c2ccc3ncccc3n2)n1`, which Potency is on record?
Its Potency is “inactive”.

With `COC(=O)[C@H](Cc1ccccc1)NC(=O)[C@@H](N)CC(=O)O` (H-Asp-Phe-OMe) as the compound, how does the Potency read?
The Potency was 14.8 µM (active).

With `Cc1ccc(NC(=O)c2ccc(CN3CCN(C)CC3)cc2)cc1Nc1nccc(-c2cccnc2)n1` as the compound, how does the Potency read?
The Potency was 33.2 µM (active).

With `CCOC(=O)C1=C(O)C(=O)N(Cc2ccccc2)C1` as the compound, how does the Potency read?
Its Potency is “inactive”.

Which Potency does the source give for `Nc1nc(OCc2ccccc2)c2[nH]cnc2n1` here?
Its Potency is 16.6 µM (active).

With `Cc1ccc(Nc2nccc(N(C)c3ccc4c(C)n(C)nc4c3)n2)cc1S(N)(=O)=O` as the compound, how does the Potency read?
Its Potency is 11.8 µM (active).

For `O=C(NOCC1CC1)c1ccc(F)c(F)c1Nc1ccc(I)cc1Cl`, which Potency is on record?
Its Potency is 6.62 µM (active).

With `CCN(CCO)CCCC(C)Nc1ccnc2cc(Cl)ccc12` (stereo not given) as the compound, how does the Potency read?
Its Potency is “inactive”.

Which Potency does the source give for `NNc1nncc2ccccc12` here?
Its Potency is “inactive”.

Which Potency does the source give for `COCCCN1CCC(NC(=O)c2cc(Cl)c(N)c3c2OCC3)CC1` here?
The Potency was 5.9 µM (active).

For `CNC[C@H](O)c1ccc(O)c(O)c1`, which Potency is on record?
The Potency was “inactive”.

Which Potency does the source give for `CS(=O)(=O)OCCCCOS(C)(=O)=O` here?
The Potency was “inactive”.

For `Cc1cc2cc3c(C)cc(=O)oc3c(C)c2o1`, which Potency is on record?
The Potency was 6.62 µM (active).

Which Potency does the source give for `CC1Cc2ccccc2N1NC(=O)c1ccc(Cl)c(S(N)(=O)=O)c1` (stereo not given) here?
Its Potency is “inactive”.

With `C[C@]12CCC(=O)C=C1CC[C@@H]1[C@H]2[C@@H](O)C[C@@]2(C)[C@H]1CC[C@]2(O)C(=O)CO` as the compound, how does the Potency read?
Its Potency is 18.7 µM (active).

Which Potency does the source give for `CC(C)c1nc(CN(C)C(=O)N[C@H](C(=O)N[C@@H](Cc2ccccc2)C[C@H](O)[C@H](Cc2ccccc2)NC(=O)OCc2cncs2)C(C)C)cs1` here?
The Potency was “inactive”.

With `O=C1NC(=O)C(c2ccccc2[N+](=O)[O-])=C1Nc1ccc(O)c(Cl)c1` as the compound, how does the Potency read?
The Potency was 6.62 µM (active).

With `COc1ccc2cc([C@H](C)C(=O)O)ccc2c1` as the compound, how does the Potency read?
Its Potency is “inactive”.

Which Potency does the source give for `CCN(CC)CCOc1ccc(Nc2ncc3cc(-c4c(Cl)cccc4Cl)c(=O)n(C)c3n2)cc1` here?
The Potency was 0.0296 µM (active).

With `Cc1cc(Cl)ccc1OCCCC(=O)NO` as the compound, how does the Potency read?
Its Potency is 1.05 µM (active).

With `NS(=O)(=O)c1cc(C(=O)O)c(NCc2ccco2)cc1Cl` as the compound, how does the Potency read?
Its Potency is “inactive”.

Which Potency does the source give for `O=C(c1ccccc1)c1ccc2n1CCC2C(=O)O` (stereo not given) here?
The Potency was 9.35 µM (active).

For `NC(=O)Cc1cccc(C(=O)c2ccccc2)c1N`, which Potency is on record?
Its Potency is “inactive”.

With `CCN(CC)C(=S)SSC(=S)N(CC)CC` as the compound, how does the Potency read?
Its Potency is 0.001 µM (active).

Which Potency does the source give for `COc1ccccc1N1CCN(CCN(C(=O)C2CCCCC2)c2ccccn2)CC1` here?
The Potency was 1.48 µM (active).

Which Potency does the source give for `Cc1ccc(C(=O)c2cc(O)c(O)c([N+](=O)[O-])c2)cc1` here?
Its Potency is 23.5 µM (active).

Which Potency does the source give for `CCCCN(CCCC)CCC(O)c1cc2c(Cl)cc(Cl)cc2c2cc(C(F)(F)F)ccc12` (stereo not given) here?
Its Potency is 26.4 µM (active).

Which Potency does the source give for `COC(=O)C1=C(C)NC(C)=C(C(=O)OCCCN2CCC(c3ccccc3)(c3ccccc3)CC2)C1c1cccc([N+](=O)[O-])c1` (stereo not given) here?
Its Potency is “inactive”.

For `O=Nc1c(-c2c(O)[nH]c3cc(Br)ccc23)[nH]c2ccccc12`, which Potency is on record?
The Potency was 3.32 µM (active).

With `CCCCCCCCOc1ccccc1C(=O)Nc1ccc(C(=O)OCC[N+](C)(CC)CC)cc1` as the compound, how does the Potency read?
The Potency was 16.6 µM (active).

For `O=c1c(O)c(-c2ccc(O)cc2O)oc2cc(O)cc(O)c12`, which Potency is on record?
The Potency was “inactive”.

With `c1ccc2[nH]c(-c3cscn3)nc2c1` as the compound, how does the Potency read?
The Potency was “inactive”.

With `Cc1ccc(C)c(OCCCC(C)(C)C(=O)O)c1` as the compound, how does the Potency read?
The Potency was 9.35 µM (active).

For `Cc1cccc(CN2CCN(C(c3ccccc3)c3ccc(Cl)cc3)CC2)c1` (stereo not given), which Potency is on record?
Its Potency is 14.8 µM (active).

For `CC(S)C(=O)NCC(=O)O` (stereo not given), which Potency is on record?
The Potency was “inactive”.

For `CC(C)[N+]1(C)[C@@H]2CC[C@H]1CC(OC(=O)C(CO)c1ccccc1)C2` (stereo not given in full), which Potency is on record?
The Potency was “inactive”.

For `CCOC(=O)c1c(C)n(C)c2ccc(O)cc12`, which Potency is on record?
Its Potency is “inactive”.

Which Potency does the source give for `CCc1nc(N)nc(N)c1-c1ccc(Cl)cc1` here?
The Potency was “inactive”.

With `CCCCCCCCCCCCCCCCCCCCCCO` as the compound, how does the Potency read?
Its Potency is “inactive”.

With `O=C(NC(Cc1cc(=O)[nH]c2ccccc12)C(=O)O)c1ccc(Cl)cc1` (stereo not given) as the compound, how does the Potency read?
Its Potency is 26.4 µM (active).
